# Assay results reported in PubChem BioAssay (EPA / NIEHS).
# The source made the active and inactive calls. The calls were made as follows: active = hit-call score of the fitted dose curve at least 0.9, where 1 is the maximum; inactive = score below 0.9.
# Key:
# Settings in all cases: mRNA level, 48 h; actives raise or lower the signal
# [1] = read-out: Hypoxia-inducible factor 1-alpha (Homo sapiens) (UniProt Q16665); test: LTEA_HepaRG_HIF1A: Life Technologies and Expression Analysis (LTEA) Assay for Hypoxia-inducible factor 1 (HIF1A) Trancription factor using HepaRG (AID 2283503)
# Summary of the method: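 HepaRG, 48 h exposure, 8-pt half-log series from 100 uM, 0.5% DMSO vehicle, duplicates. Readout: HIF1A transcript by qRT-PCR (Fluidigm array), housekeeping-normalised. Bidirectional curve fit vs DMSO baseline.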
# [2] = read-out: 3-Hydroxy-3-Methylglutaryl-CoA Synthase 2 (HMGCS2), HMGCS2 (gene 3158); test: LTEA_HepaRG_HMGCS2: Life Technologies and Expression Analysis (LTEA) Assay for 3-Hydroxy-3-Methylglutaryl-CoA Synthase 2 (HMGCS2) using HepaRG (AID 2283504)
# Summary of the method: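 HepaRG, plated 48 h then switched to serum-free induction media; cmpd 8-pt, max 100 uM, 1/2-log, 0.5% DMSO, n=2, 48 h. HMGCS2 mRNA by Fluidigm TaqMan qRT-PCR, ACTB/GAPDH/POLR2A norm; bidirectional fit vs DMSO.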
# HGF (gene 3082) = test: LTEA_HepaRG_HGF: Life Technologies and Expression Analysis (LTEA) Assay for Hepatocyte Growth Facto (HGF) using HepaRG (AID 2283505)
# Summary of the method: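 Read-out is HGF transcript level by qRT-PCR, normalized to three housekeeping genes, fitted bidirectionally against 0.5% DMSO vehicle. Human HepaRG cells received test chemicals for 48 h at up to 100 uM.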
# [3] = read-out: Insulin Like Growth Factor 1 (IGF1), IGF1 (gene 3479); test: LTEA_HepaRG_IGF1: Life Technologies and Expression Analysis (LTEA) Assay for Insulin Like Growth Factor 1 (IGF1) using HepaRG (AID 2283506)
# Summary of the method: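 Using human HepaRG liver cells, IGF1 transcript induction or suppression is measured 48 h after dosing across eight concentrations capped at 100 uM. Values derive from bidirectional concentration-response fitting with DMSO as baseline.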
# [4] = read-out: Intercellular Adhesion Molecule 1 (ICAM1), ICAM1 (gene 3383); test: LTEA_HepaRG_ICAM1: Life Technologies and Expression Analysis (LTEA) Assay for Intercellular Adhesion Molecule 1 (ICAM1) using HepaRG (AID 2283507)
# Summary of the method: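 Readout is qRT-PCR mRNA level, normalized to three housekeeping genes and fitted bidirectionally against 0.5% DMSO vehicle. Human HepaRG cultures received compound for 48 h, top concentration 100 uM with half-log dilutions.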
# [5] = read-out: Insulin-like growth factor-binding protein 1 (IGFBP1), IGFBP1 (gene 3484); test: LTEA_HepaRG_IGFBP1: Life Technologies and Expression Analysis (LTEA) Assay for Insulin-like growth factor-binding protein 1 (IGFBP1) using HepaRG (AID 2283508)
# Summary of the method: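 Thawed HepaRG cells are plated for 48 h, switched to serum-free induction medium, then dosed in duplicate for another 48 h (100 uM top, half-log steps). Lysates in RLT go to qRT-PCR, and gain or loss of signal is fitted relative to vehicle.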
# [6] = read-out: Interleukin 6 (IL6), IL6 (gene 3569); test: LTEA_HepaRG_IL6: Life Technologies and Expression Analysis (LTEA) Assay for Interleukin 6 (IL6) using HepaRG (AID 2283509)
# Summary of the method: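 Differentiated human HepaRG cells, plated 48 h then switched to serum-free induction medium, were exposed in duplicate for 48 h to eight half-log concentrations up to 100 uM in 0.5% DMSO. IL6 mRNA measured by qRT-PCR, normalized to ACTB/GAPDH/POLR2A.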
# [7] = read-out: Interleukin 6 Receptor (IL6R), IL6R (gene 3570); test: LTEA_HepaRG_IL6R: Life Technologies and Expression Analysis (LTEA) Assay for Interleukin 6 Receptor (IL6R) using HepaRG (AID 2283510);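 as to AC50: TaqMan qRT-PCR signal normalized to ACTB GAPDH and POLR2A housekeeping genes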
# Summary of the method: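 Concentration-response in human liver HepaRG cells: eight concentrations from 100 uM downward by half-logs, 48 h exposure, 0.5% DMSO vehicle. IL6R mRNA change measured by qRT-PCR and fitted in both directions relative to vehicle.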
# [8] = read-out: Potassium channel subfamily K member 1 (KCNK1), KCNK1 (gene 3775); test: LTEA_HepaRG_KCNK1: Life Technologies and Expression Analysis (LTEA) Assay for Potassium channel subfamily K member 1 (KCNK1) using HepaRG (AID 2283511)
# Summary of the method: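 Differentiated human HepaRG cells in serum-free induction medium were exposed in duplicate for 48 h to 8 half-log concentrations up to 100 uM in 0.5% DMSO. KCNK1 mRNA was measured by TaqMan qRT-PCR, normalized to ACTB, GAPDH and POLR2A, and fitted bidirectionally versus DMSO.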
# [9] = read-out: Keratin 19 (KRT19), KRT19 (gene 3880); test: LTEA_HepaRG_KRT19: Life Technologies and Expression Analysis (LTEA) Assay for Keratin 19 (KRT19) using HepaRG (AID 2283512)
# Summary of the method: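 KRT19 transcript levels, measured by Fluidigm qRT-PCR against three housekeeping genes, are fitted for gain or loss of signal relative to DMSO. Human HepaRG cells receive test chemicals (top 100 uM, half-log steps, 0.5% DMSO) for 48 hours.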
# [10] = read-out: JUN Transcription Factor, JUN (gene 3725); test: LTEA_HepaRG_JUN: Life Technologies and Expression Analysis (LTEA) Assay for JUN Transcription Factor using HepaRG (AID 2283513)
# Summary of the method: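 Human HepaRG liver cells receive test chemicals in 0.5% DMSO for 48 h across an eight-point range topping at 100 uM. Expression changes in JUN are scored in both directions against the DMSO vehicle.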
# [11] = read-out: Lipase C (LIPC), LIPC (gene 3990); test: LTEA_HepaRG_LIPC: Life Technologies and Expression Analysis (LTEA) Assay for Lipase C (LIPC) using HepaRG (AID 2283514)
# Summary of the method: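 Differentiated human HepaRG cells in serum-free induction medium were exposed in duplicate for 48 h to eight concentrations (top 100 uM, half-log steps, 0.5% DMSO). LIPC mRNA was quantified by TaqMan qRT-PCR, normalized to ACTB, GAPDH and POLR2A, with bidirectional fitting versus DMSO.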
# [12] = read-out: Lipoprotein lipase (LPL), LPL (gene 4023); test: LTEA_HepaRG_LPL: Life Technologies and Expression Analysis (LTEA) Assay for Lipoprotein lipase (LPL) using HepaRG (AID 2283515)
# Summary of the method: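 Differentiated human HepaRG cells in serum-free induction medium were exposed in duplicate for 48 h to eight half-log concentrations (top 100 uM) in 0.5% DMSO. LPL mRNA was quantified by TaqMan qRT-PCR, normalized to ACTB, GAPDH and POLR2A.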
# [13] = read-out: MicroRNA 122 (MIR122), gene 406906; test: LTEA_HepaRG_MIR122: Life Technologies and Expression Analysis (LTEA) Assay for MicroRNA 122 (MIR122) using HepaRG (AID 2283516); also: the transcript read is the microRNA miR-122
# Summary of the method: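 HepaRG, 48 h exposure, 8-pt half-log from 100 uM, 0.5% DMSO; TaqMan qRT-PCR; bidirectional fit vs DMSO.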
# [14] = read-out: matrix metalloproteinase-10 (MMP10), MMP10 (gene 4319); test: LTEA_HepaRG_MMP10: Life Technologies and Expression Analysis (LTEA) Assay for matrix metalloproteinase-10 (MMP10) using HepaRG (AID 2283517)
# Summary of the method: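 HepaRG, collagen I, ~100,000 cells/well; serum-free induction medium; 48 h exposure, duplicate, 8-pt half-log to 100 uM, 0.5% DMSO. Readout: TaqMan qRT-PCR, normalized to ACTB/GAPDH/POLR2A; bidirectional fit vs DMSO.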
# MYC, MYC (gene 4609) = test: LTEA_HepaRG_MYC: Life Technologies and Expression Analysis (LTEA) Assay for MYC using HepaRG (AID 2283518)
# Summary of the method: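 HepaRG, ~100,000 cells/well, collagen I; 48 h plating; serum-free induction medium; 48 h dosing, duplicate, 100 uM top, half-log, 0.5% DMSO; total RNA → qRT-PCR MYC; gain/loss fit vs DMSO.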
# [15] = read-out: matrix metalloproteinase-3 (MMP3), MMP3 (gene 4314); test: LTEA_HepaRG_MMP3: Life Technologies and Expression Analysis (LTEA) Assay for matrix metalloproteinase-3 (MMP3) using HepaRG (AID 2283519)
# Summary of the method: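 Differentiated human HepaRG cells, plated 48 h on collagen I, were exposed in duplicate for 48 h in serum-free induction medium to eight half-log concentrations up to 100 uM in 0.5% DMSO. MMP3 mRNA was quantified by TaqMan qRT-PCR, normalised to ACTB, GAPDH and POLR2A.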
# [16] = read-out: Nuclear factor NF-kappa-B p105 subunit (Homo sapiens) (UniProt P19838); test: LTEA_HepaRG_NFKB1: Life Technologies and Expression Analysis (LTEA) Assay for Nuclear Factor Kappa B Subunit 1 (NFKB1) using HepaRG (AID 2283521);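 also: TaqMan qRT-PCR transcript normalised to ACTB GAPDH and POLR2A housekeeping genes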
# Summary of the method: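 Differentiated human HepaRG cells were exposed for 48 h in serum-free induction medium to eight concentrations (top 100 uM, half-log steps, 0.5% DMSO), in duplicate. NFKB1 mRNA was measured by TaqMan qRT-PCR, normalized to ACTB/GAPDH/POLR2A, and fitted bidirectionally against DMSO.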
# [17] = read-out: Protein phosphatase 2A (PPP2R4), PTPA (gene 5524); test: LTEA_HepaRG_PPP2R4: Life Technologies and Expression Analysis (LTEA) Assay for Protein phosphatase 2A (PPP2R4) using HepaRG (AID 2283522)
# Summary of the method: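 Gene-expression endpoint in HepaRG hepatic cells: 48 h treatment across eight half-log concentrations up to 100 uM in 0.5% DMSO. PPP2R4 mRNA by qRT-PCR, normalized to three endogenous control genes.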
# [18] = read-out: Paternally Expressed 10 (PEG10), PEG10 (gene 23089); test: LTEA_HepaRG_PEG10: Life Technologies and Expression Analysis (LTEA) Assay for Paternally Expressed 10 (PEG10) using HepaRG (AID 2283520)
# Summary of the method: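 Chemicals tested on HepaRG cells for 48 h, highest concentration 100 uM. PEG10 expression assessed by qRT-PCR relative to DMSO control.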
# Sequence of Nuclear factor NF-kappa-B p105 subunit (Homo sapiens) (P19838 whole entry, looked up): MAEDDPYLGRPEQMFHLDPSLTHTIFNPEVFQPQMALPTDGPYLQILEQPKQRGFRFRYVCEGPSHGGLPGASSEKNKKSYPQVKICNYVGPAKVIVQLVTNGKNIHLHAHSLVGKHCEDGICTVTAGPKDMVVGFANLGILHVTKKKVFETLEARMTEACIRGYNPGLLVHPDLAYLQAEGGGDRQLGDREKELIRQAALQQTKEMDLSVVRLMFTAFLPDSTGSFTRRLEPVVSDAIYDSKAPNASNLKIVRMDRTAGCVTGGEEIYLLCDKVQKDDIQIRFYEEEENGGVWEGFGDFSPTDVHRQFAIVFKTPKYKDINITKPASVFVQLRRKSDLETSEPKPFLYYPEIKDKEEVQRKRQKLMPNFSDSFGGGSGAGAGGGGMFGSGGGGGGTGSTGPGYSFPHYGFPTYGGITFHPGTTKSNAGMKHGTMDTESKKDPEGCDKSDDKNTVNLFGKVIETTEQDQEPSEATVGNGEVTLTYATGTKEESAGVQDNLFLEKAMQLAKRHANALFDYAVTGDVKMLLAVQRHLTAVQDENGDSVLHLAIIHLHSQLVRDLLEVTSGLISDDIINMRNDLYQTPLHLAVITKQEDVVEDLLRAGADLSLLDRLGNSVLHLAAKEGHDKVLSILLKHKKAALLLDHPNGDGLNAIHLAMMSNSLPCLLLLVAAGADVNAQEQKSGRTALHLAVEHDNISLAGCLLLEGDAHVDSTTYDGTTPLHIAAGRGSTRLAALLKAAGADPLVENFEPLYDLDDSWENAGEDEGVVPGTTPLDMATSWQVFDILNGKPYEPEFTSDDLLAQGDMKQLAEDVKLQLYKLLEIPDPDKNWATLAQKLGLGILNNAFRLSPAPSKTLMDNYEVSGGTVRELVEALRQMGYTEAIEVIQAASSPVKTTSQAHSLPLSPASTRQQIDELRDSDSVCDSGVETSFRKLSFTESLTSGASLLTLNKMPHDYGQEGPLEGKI
# Sequence of Hypoxia-inducible factor 1-alpha (Homo sapiens) (Q16665 whole entry, looked up): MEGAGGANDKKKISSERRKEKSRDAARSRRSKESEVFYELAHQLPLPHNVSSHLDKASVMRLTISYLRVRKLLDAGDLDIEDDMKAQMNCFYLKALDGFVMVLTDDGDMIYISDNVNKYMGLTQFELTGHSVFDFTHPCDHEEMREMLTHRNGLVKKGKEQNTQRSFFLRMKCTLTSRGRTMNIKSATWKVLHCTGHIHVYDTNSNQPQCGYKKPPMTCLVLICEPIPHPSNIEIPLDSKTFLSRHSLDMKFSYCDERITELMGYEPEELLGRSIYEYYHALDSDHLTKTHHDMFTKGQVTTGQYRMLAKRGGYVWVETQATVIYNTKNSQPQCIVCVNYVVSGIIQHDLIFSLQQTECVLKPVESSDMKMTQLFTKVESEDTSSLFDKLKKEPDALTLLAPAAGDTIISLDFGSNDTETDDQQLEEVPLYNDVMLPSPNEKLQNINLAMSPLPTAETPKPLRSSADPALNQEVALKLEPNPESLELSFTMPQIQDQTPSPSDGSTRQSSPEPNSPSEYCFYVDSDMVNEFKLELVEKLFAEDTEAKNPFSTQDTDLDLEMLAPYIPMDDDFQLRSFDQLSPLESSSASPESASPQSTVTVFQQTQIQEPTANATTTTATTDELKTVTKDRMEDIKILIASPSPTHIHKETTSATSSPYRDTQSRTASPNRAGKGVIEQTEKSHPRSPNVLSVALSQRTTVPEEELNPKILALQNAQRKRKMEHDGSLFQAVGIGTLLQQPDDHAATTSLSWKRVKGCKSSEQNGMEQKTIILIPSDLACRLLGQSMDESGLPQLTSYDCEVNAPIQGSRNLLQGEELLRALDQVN
structure (smiles),measurement,setting,value
CNC(=O)ON=C(SC)C(=O)N(C)C,outcome,[1],inactive
same,outcome,[2],inactive
same,outcome,HGF (gene 3082),inactive
same,outcome,[3],inactive
same,outcome,[4],inactive
same,outcome,[5],inactive
same,outcome,[6],inactive
same,outcome,[7],inactive
same,outcome,[8],inactive
same,outcome,[9],inactive
same,outcome,[10],inactive
same,outcome,[11],inactive
same,AC50,[12],0.289 µM (active)
same,outcome,[13],inactive
same,outcome,[14],inactive
same,outcome,"MYC, MYC (gene 4609)",inactive
same,outcome,[15],inactive
same,outcome,[16],inactive
same,outcome,[17],inactive
CCOC(=O)COc1cc(-c2nn(C)c(OC(F)F)c2Cl)c(F)cc1Cl,outcome,[1],inactive
same,outcome,[2],inactive
same,outcome,HGF (gene 3082),inactive
same,outcome,[3],inactive
same,outcome,[4],inactive
same,outcome,[5],inactive
same,outcome,[6],inactive
same,outcome,[7],inactive
same,outcome,[8],inactive
same,outcome,[9],inactive
same,outcome,[10],inactive
same,outcome,[11],inactive
same,outcome,[12],inactive
same,outcome,[13],inactive
same,outcome,"MYC, MYC (gene 4609)",inactive
same,outcome,[15],inactive
same,outcome,[18],inactive
same,outcome,[16],inactive
same,outcome,[17],inactive
N#CSCSC#N,outcome,[1],inactive
same,AC50,[2],82.1 µM (active)
same,outcome,HGF (gene 3082),inactive
same,outcome,[3],inactive
same,outcome,[4],inactive
same,outcome,[5],inactive
same,outcome,[6],inactive
same,AC50,[7],68.4 µM (active)
same,outcome,[8],inactive
same,AC50,[9],90.1 µM (active)
same,outcome,[10],inactive
same,AC50,[11],93.7 µM (active)
same,AC50,[12],78.1 µM (active)
same,AC50,[13],65.1 µM (active)
same,outcome,"MYC, MYC (gene 4609)",inactive
same,outcome,[15],inactive
same,outcome,[18],inactive
same,outcome,[16],inactive
same,outcome,[17],inactive
CSC1=N[C@@](C)(c2ccccc2)C(=O)N1Nc1ccccc1,AC50,[1],77.1 µM (active)
same,AC50,[2],35.3 µM (active)
same,outcome,HGF (gene 3082),inactive
same,AC50,[3],27.6 µM (active)
same,AC50,[4],34 µM (active)
same,AC50,[5],31.6 µM (active)
same,AC50,[6],33.3 µM (active)
same,AC50,[7],16.5 µM (active)
same,outcome,[8],inactive
same,AC50,[9],18.7 µM (active)
same,outcome,[10],inactive
same,AC50,[11],31.4 µM (active)
same,AC50,[12],26.9 µM (active)
same,AC50,[13],50 µM (active)
same,AC50,"MYC, MYC (gene 4609)",31.2 µM (active)
same,outcome,[15],inactive
same,outcome,[17],inactive
CCOP(=O)(NC(C)C)Oc1ccc(SC)c(C)c1 (centres undefined),outcome,[1],inactive
same,AC50,[2],18.8 µM (active)
same,outcome,HGF (gene 3082),inactive
same,AC50,[3],50 µM (active)
same,outcome,[4],inactive
same,outcome,[5],inactive
same,outcome,[6],inactive
same,outcome,[7],inactive
same,outcome,[8],inactive
same,outcome,[9],inactive
same,outcome,[10],inactive
same,outcome,[11],inactive
same,outcome,[12],inactive
same,outcome,[13],inactive
same,outcome,"MYC, MYC (gene 4609)",inactive
same,outcome,[15],inactive
same,outcome,[16],inactive
same,outcome,[17],inactive
Cc1cc(C2CC2)nc(Nc2ccccc2)n1,outcome,[1],inactive
same,outcome,[2],inactive
same,outcome,HGF (gene 3082),inactive
same,outcome,[3],inactive
same,outcome,[4],inactive
same,outcome,[6],inactive
same,AC50,[7],50 µM (active)
same,outcome,[8],inactive
same,AC50,[9],22.9 µM (active)
same,outcome,[10],inactive
same,outcome,[11],inactive
same,outcome,[12],inactive
same,outcome,[13],inactive
same,outcome,[14],inactive
same,outcome,"MYC, MYC (gene 4609)",inactive
same,outcome,[15],inactive
same,outcome,[18],inactive
same,outcome,[17],inactive
CNC(=O)ON=C(C)SC,outcome,[1],inactive
same,outcome,[2],inactive
same,outcome,HGF (gene 3082),inactive
same,outcome,[3],inactive
same,outcome,[4],inactive
same,outcome,[6],inactive
same,outcome,[7],inactive
same,outcome,[8],inactive
same,outcome,[9],inactive
same,outcome,[10],inactive
same,outcome,[11],inactive
same,outcome,[12],inactive
same,outcome,[13],inactive
same,outcome,[14],inactive
same,outcome,"MYC, MYC (gene 4609)",inactive
same,outcome,[15],inactive
same,outcome,[18],inactive
same,outcome,[16],inactive
same,outcome,[17],inactive
